Out of some 100,000 compounds screened, about 4,200 (4.2%) were called active. Shown is part of a subset that was picked to be rich in actives. Unmarked numbers belong to inactive results.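 How the source made its calls: active means single-dose well whose peak fluorescence ratio is a statistical outlier from its plate by either plate-standardised score or position-corrected B-score; inactive means the rest.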
Biological target: Voltage-dependent T-type calcium channel subunit alpha-1H (Homo sapiens) (UniProt O95180)
Sequence (O95180 whole entry, looked up): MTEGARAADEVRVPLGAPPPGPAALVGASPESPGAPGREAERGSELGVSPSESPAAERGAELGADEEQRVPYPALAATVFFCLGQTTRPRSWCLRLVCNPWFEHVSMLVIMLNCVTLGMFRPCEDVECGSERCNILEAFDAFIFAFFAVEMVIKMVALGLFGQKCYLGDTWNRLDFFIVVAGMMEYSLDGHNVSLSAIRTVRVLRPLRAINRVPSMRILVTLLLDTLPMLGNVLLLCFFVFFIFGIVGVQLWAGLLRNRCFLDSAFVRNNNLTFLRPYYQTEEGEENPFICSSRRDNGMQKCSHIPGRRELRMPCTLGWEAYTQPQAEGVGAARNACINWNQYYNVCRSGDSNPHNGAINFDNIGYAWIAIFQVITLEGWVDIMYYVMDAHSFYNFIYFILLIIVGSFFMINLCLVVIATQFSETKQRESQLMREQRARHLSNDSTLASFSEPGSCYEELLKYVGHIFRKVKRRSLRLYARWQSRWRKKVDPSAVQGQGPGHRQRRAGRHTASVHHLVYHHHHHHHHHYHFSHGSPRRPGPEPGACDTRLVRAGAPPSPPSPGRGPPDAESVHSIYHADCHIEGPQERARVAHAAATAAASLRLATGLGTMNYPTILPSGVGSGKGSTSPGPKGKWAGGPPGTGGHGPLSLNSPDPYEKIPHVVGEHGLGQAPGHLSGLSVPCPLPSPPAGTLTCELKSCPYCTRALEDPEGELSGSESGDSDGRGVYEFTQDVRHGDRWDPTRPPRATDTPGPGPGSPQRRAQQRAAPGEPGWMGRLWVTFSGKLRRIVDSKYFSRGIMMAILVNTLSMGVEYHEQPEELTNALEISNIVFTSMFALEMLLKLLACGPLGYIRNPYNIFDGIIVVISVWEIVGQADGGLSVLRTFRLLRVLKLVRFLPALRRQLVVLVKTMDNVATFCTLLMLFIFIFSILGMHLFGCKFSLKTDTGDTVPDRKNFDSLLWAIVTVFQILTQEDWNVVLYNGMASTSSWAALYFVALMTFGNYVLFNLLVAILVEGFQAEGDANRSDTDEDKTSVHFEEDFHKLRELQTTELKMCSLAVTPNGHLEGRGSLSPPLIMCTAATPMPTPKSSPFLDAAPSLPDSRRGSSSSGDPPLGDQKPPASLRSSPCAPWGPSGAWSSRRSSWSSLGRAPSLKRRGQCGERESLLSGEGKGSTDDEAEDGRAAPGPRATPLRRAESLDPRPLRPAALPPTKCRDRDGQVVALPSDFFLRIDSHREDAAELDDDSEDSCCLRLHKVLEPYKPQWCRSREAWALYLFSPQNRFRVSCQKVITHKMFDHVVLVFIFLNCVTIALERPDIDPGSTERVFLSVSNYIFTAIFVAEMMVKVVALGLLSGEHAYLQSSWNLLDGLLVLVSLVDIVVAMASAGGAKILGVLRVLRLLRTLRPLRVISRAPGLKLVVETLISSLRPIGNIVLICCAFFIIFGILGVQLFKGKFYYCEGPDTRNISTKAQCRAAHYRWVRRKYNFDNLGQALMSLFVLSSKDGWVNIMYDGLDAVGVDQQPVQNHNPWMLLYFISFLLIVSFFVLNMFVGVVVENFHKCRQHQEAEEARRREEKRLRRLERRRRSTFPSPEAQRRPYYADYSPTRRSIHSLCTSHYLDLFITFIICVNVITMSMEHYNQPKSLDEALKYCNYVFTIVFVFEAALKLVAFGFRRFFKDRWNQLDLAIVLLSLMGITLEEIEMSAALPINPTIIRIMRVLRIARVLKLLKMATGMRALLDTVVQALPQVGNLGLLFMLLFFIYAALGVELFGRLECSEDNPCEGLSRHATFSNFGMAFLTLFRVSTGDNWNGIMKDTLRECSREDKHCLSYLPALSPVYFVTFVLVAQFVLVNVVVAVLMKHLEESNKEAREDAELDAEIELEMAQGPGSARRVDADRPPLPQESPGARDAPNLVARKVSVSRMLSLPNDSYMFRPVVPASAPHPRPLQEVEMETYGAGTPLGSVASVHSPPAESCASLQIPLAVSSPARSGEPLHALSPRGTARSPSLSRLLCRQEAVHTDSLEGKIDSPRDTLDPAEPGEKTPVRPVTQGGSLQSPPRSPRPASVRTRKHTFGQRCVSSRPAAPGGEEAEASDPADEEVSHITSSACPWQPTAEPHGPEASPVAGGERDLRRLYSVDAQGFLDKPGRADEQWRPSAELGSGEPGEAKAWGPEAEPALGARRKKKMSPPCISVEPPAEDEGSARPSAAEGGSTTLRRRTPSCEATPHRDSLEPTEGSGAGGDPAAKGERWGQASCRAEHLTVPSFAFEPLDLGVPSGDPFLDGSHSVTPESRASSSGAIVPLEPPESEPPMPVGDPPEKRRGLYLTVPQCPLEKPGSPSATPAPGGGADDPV
Test: Cav3.2 calcium influx blockers – cell-based, Fluo-4 calcium fluorescence, FDSS, MLSMR library, primary screen (AID 449739)
Details: Cav3.2-expressing cells, at 10 µM, hits give low values

Compound | B-score
COC(=O)[C@H](Cc1ccccc1)NC(=O)[C@@H]1C[C@H]1[C@@H](NC(=O)OCc1ccccc1)c1ccccc1 | 0.0644
C=CCn1c(N)cc(=O)nc1SCC(=O)Nc1cccc2ccccc12 | -0.0155
O=C(NCc1cc(C(F)(F)F)cc(C(F)(F)F)c1)C1CC(c2cccc(F)c2)=NO1 (configuration not stated) | -0.916
COC(=O)C(CC(=O)Nc1cc(C)ccc1C)Nc1ccccc1OC (configuration not stated) | -0.376
O=C(COc1ccc(Cl)cc1)NCCC1=CCCCC1 | -2.12
CC1=CC(C)(C)N(C(=O)CSc2nnc(-c3ccccc3)o2)c2ccc(C)cc21 | -4.16 (active)
CCSc1nnc(-c2cc3c(s2)-c2ccccc2CC3)o1 | 0.187
COCCNC(=O)Cn1cc(C(=O)c2cccs2)c2ccccc21 | 0.167
COC(=O)Cn1c2ccc(C)cc2c2nc(C)sc21 | 1.71
C=CCn1c(SCc2cc(C(=O)OC)c(C)o2)nnc1-c1ccncc1 | 0.333
CS(=O)(=O)N(CC(=O)N1CCN(Cc2ccc3c(c2)OCO3)CC1)c1ccc2c(c1)OCO2 | 1.42
Cc1cccc(NC(=S)NCc2ccc3[nH]c4c(c3c2)CCCC4)c1 | -3.54
CSc1cc(C)n(-c2ccccc2C)c(=S)c1C(C)=O | 0.0764
COc1cccc(-c2cc(C(=O)N/N=C/c3ccc(OC)c(COC(C)=O)c3)c3ccccc3n2)c1 | -0.321
Cc1ccc(C(=O)NCCNS(=O)(=O)c2ccccc2)cc1 | 0.965
Cc1nc(C(=O)NCc2ccccc2)sc1C1(C)CC(c2cccnc2)=NO1 (configuration not stated) | 0.0411
CC(=O)c1cnn(-c2cc(Oc3ccc(F)cc3)ncn2)c1C | -0.109
O=c1c2ccccc2nc2n1C(CSc1ccc(F)cc1)CN2 (configuration not stated) | 1.22
Cc1ccc(-c2cc(=O)c3ccc(F)cc3[nH]2)cc1 | -1.19
Cc1cccc(NC(=O)CN2CCCN(S(=O)(=O)c3ccc(Br)s3)CC2)c1 | -4.23 (active)
COC(=O)c1sccc1NC(=O)CSc1ccccc1NS(=O)(=O)c1cc(Cl)ccc1Cl | -4.82 (active)
COc1ccc(OC)c2sc(NC(=O)C3COc4ccccc4O3)nc12 (configuration not stated) | -4.42 (active)

— PubChem BioAssay AID449739 (Vanderbilt High Throughput Screening Facility, 2010)
